# How the values were obtained:
# Assay in all cases: DAPPL (digital affinity profiling via proximity ligation, sequencing); 10 mM Tris-HCl pH 7.5, 50 mM NaCl, 1 mM DTT, 4% glycerol, room temperature, 30 min; GST-TFs on glutathione beads, 16-mer random dsDNA library, 0.1% formaldehyde crosslink after washing; high values mean tight binding
# [1] = target: T1, FEV (Homo sapiens, UniProt Q99581 1-238); details: protein: recombinant; tags: N-terminal GST; dsDNA, one strand shown
# T1 sequence: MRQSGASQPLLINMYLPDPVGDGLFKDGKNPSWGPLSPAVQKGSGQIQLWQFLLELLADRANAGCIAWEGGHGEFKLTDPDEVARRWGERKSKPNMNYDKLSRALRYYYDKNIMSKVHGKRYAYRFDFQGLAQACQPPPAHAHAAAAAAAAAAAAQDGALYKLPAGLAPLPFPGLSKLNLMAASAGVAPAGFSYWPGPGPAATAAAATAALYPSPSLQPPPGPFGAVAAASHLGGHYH
# Method in brief: (§1)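 Binding signal is each hexamer's read frequency for a factor divided by its frequency in the tag-only sample. The factors were GST-fused human transcription factors from yeast, captured on glutathione beads, DNA-barcoded and pooled with that sample. Pools were incubated with 200 nmole of a random double-stranded 16-mer DNA library in Tris/NaCl/DTT/glycerol buffer at room temperature for 30 min, then washed, crosslinked with 0.1% formaldehyde, proximity-ligated with BsaI/T4 ligase (1 h, 37 °C), PCR-amplified and sequenced on an Illumina NextSeq500.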
# [2] = target: ETV5 (Homo sapiens, UniProt P41161 1-510); details: protein: recombinant; tags: N-terminal GST; dsDNA, one strand shown
# Method in brief: as §1
# [3] = target: HSF1 (Homo sapiens, UniProt Q00613 1-529); details: protein: recombinant; tags: N-terminal GST; chain copies: 3; dsDNA, one strand shown
# Method in brief: as §1
# [4] = target: T2, SPIC (Homo sapiens, UniProt Q8N5J4 1-248); details: protein: recombinant; tags: N-terminal GST; dsDNA, one strand shown
# T2 sequence: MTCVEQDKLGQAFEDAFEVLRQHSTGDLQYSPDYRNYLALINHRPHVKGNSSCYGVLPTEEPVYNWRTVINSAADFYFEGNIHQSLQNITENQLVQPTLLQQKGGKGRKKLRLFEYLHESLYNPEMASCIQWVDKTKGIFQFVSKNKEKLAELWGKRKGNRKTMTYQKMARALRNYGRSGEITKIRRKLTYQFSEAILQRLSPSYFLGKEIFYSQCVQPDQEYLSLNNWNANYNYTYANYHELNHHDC
# Method in brief: as §1
# [5] = target: ELF4 (Homo sapiens, UniProt Q99607 1-663); details: protein: recombinant; tags: N-terminal GST; dsDNA, one strand shown
# Method in brief: as §1
# [6] = target: T3, ELK4 (Homo sapiens, UniProt P28324-2 1-405); details: protein: recombinant; tags: N-terminal GST; dsDNA, one strand shown
# T3 sequence: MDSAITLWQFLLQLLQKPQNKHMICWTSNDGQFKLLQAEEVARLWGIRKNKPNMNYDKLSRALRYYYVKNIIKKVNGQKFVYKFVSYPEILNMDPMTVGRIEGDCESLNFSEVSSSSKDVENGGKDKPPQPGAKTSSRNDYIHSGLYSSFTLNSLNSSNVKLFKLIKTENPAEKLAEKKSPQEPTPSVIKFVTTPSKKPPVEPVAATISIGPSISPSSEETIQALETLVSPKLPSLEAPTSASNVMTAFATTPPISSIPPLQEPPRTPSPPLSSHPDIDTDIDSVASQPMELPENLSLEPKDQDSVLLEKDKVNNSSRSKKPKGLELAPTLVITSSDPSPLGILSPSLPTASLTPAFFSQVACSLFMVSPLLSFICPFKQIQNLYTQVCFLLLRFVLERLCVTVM
# Method in brief: as §1
# [7] = target: T4, ETV2 (Homo sapiens, UniProt O00321 1-342); details: protein: recombinant; tags: N-terminal GST; dsDNA, one strand shown
# T4 sequence: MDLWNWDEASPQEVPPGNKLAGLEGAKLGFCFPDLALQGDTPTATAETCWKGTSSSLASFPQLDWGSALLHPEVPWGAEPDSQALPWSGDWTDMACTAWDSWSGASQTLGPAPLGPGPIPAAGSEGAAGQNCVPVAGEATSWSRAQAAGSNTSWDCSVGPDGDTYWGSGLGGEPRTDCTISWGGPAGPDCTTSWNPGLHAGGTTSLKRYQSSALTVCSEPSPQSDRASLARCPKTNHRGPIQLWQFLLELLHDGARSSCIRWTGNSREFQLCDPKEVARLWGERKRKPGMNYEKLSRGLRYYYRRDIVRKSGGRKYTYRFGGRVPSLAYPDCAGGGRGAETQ
# Method in brief: as §1
# [8] = target: T5, ELF3 (Homo sapiens, UniProt P78545 1-371); details: protein: recombinant; tags: N-terminal GST; dsDNA, one strand shown
# T5 sequence: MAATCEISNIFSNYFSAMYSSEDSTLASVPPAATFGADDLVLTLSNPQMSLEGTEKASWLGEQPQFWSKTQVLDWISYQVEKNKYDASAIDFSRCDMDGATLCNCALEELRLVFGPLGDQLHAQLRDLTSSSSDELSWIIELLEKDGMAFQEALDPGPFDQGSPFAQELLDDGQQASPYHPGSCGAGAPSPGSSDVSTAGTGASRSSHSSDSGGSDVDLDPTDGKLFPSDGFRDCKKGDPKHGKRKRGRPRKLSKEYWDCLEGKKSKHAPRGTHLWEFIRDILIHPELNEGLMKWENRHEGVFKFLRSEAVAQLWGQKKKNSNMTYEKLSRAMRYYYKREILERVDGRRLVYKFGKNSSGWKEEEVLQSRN
# Method in brief: as §1
# [9] = target: CRX (Homo sapiens, UniProt O43186 1-299); details: protein: recombinant; tags: N-terminal GST; dsDNA, one strand shown
# Method in brief: as §1
# [10] = target: ETV1 (Homo sapiens, UniProt P50549 1-477); details: protein: recombinant; tags: N-terminal GST; dsDNA, one strand shown
# Method in brief: as §1
# [11] = target: T6, ERF (Homo sapiens, UniProt P50548 1-548); details: protein: recombinant; tags: N-terminal GST; dsDNA, one strand shown
# T6 sequence: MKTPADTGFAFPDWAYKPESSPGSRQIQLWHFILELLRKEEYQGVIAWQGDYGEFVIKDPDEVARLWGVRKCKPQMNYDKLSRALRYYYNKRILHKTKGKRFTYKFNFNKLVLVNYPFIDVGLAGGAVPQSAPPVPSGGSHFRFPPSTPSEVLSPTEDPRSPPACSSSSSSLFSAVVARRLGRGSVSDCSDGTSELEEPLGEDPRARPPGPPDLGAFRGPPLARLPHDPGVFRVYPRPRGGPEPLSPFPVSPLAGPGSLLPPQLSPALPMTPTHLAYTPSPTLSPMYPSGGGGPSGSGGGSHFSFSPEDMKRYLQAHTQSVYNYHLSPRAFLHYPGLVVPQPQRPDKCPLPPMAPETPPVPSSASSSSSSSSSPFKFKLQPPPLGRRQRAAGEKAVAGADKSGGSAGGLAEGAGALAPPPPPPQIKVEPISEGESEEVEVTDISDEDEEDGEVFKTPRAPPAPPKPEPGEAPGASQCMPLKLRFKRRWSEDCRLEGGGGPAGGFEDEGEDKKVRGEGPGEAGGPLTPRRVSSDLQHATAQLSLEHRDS
# Method in brief: as §1
# [12] = target: T7, ETV3L (Homo sapiens, UniProt Q6ZN32 1-361); details: protein: recombinant; tags: N-terminal GST; dsDNA, one strand shown
# T7 sequence: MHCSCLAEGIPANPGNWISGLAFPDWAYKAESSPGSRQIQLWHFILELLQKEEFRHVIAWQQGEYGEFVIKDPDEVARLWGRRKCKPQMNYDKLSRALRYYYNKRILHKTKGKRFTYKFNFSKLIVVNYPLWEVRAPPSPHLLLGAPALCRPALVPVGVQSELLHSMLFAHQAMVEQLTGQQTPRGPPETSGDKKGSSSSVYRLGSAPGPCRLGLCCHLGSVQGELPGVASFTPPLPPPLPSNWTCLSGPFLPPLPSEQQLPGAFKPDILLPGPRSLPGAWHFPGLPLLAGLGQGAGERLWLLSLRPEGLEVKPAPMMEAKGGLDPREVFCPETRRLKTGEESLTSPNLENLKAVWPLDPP
# Method in brief: as §1
# [13] = target: T8, ETS2 (Homo sapiens, UniProt P15036 1-469); details: protein: recombinant; tags: N-terminal GST; dsDNA, one strand shown
# T8 sequence: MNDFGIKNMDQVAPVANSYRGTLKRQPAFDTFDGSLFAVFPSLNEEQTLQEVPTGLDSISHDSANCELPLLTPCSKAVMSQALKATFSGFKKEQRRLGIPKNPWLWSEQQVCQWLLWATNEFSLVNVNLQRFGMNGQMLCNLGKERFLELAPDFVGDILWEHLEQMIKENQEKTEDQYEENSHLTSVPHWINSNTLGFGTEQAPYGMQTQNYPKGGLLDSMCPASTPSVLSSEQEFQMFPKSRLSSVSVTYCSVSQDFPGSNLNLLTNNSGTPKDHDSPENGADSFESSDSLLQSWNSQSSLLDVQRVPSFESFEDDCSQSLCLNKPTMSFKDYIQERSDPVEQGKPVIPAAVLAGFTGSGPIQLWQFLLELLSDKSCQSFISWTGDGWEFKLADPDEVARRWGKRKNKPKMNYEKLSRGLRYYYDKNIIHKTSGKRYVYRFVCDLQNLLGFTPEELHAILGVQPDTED
# Method in brief: as §1
# [14] = target: T9, SPDEF (Homo sapiens, UniProt O95238 1-335); details: protein: recombinant; tags: N-terminal GST; dsDNA, one strand shown
# T9 sequence: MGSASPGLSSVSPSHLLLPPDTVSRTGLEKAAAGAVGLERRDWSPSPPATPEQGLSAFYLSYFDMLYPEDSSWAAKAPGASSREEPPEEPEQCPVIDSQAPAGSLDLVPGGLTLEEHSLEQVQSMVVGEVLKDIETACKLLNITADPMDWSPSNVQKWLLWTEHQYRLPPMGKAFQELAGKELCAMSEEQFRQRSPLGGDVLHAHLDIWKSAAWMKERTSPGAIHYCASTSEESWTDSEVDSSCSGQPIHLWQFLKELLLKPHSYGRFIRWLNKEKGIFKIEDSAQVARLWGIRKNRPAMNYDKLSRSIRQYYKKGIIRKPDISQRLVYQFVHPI
# Method in brief: as §1
# [15] = target: T10, ETV7 (Homo sapiens, UniProt Q9Y603 1-341); details: protein: recombinant; tags: N-terminal GST; dsDNA, one strand shown
# T10 sequence: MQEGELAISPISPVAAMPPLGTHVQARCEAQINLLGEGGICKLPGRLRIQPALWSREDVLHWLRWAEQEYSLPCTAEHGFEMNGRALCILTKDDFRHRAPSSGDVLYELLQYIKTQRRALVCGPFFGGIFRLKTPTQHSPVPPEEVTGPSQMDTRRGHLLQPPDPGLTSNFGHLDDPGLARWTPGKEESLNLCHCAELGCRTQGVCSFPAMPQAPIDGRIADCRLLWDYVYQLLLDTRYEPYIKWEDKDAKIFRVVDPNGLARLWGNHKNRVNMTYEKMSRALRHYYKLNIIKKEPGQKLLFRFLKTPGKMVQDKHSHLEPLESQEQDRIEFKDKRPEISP
# Method in brief: as §1
# [16] = target: T11, ELF5 (Homo sapiens, UniProt Q9UKW6-2 1-255); details: protein: recombinant; tags: N-terminal GST; dsDNA, one strand shown
# T11 sequence: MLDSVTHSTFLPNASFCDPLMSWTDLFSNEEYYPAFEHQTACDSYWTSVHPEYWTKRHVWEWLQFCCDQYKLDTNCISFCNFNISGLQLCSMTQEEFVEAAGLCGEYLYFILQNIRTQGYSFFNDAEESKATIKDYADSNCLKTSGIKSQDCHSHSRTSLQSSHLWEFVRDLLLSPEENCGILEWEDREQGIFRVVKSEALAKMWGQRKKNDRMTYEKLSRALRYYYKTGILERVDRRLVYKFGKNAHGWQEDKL
# Method in brief: as §1
# [17] = target: T12, ETV3 (Homo sapiens, UniProt P41162-2 1-143); details: protein: recombinant; tags: N-terminal GST; dsDNA, one strand shown
# T12 sequence: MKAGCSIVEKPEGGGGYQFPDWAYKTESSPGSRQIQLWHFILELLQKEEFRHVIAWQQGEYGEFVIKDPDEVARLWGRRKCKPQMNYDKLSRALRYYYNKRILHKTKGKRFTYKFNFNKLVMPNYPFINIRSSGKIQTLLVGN
# Method in brief: as §1
# [18] = target: ETV6 (Homo sapiens, UniProt P41212 1-452); details: protein: recombinant; tags: N-terminal GST; dsDNA, one strand shown
# Method in brief: as §1
# Chain of ETV5 (P41161 whole entry): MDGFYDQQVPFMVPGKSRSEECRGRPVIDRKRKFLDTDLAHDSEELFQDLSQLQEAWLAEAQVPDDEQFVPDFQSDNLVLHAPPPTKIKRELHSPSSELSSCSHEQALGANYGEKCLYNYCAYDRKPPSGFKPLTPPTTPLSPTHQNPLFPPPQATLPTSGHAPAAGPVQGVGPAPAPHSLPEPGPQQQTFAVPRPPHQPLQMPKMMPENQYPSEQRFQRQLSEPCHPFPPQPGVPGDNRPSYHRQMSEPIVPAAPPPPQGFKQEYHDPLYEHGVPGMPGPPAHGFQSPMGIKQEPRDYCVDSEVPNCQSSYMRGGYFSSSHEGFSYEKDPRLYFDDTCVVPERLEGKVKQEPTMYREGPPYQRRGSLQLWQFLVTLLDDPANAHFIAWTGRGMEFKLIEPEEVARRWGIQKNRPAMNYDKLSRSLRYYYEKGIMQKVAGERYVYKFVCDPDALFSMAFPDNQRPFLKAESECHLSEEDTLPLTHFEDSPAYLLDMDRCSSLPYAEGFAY
# Chain of ELF4 (Q99607 whole entry): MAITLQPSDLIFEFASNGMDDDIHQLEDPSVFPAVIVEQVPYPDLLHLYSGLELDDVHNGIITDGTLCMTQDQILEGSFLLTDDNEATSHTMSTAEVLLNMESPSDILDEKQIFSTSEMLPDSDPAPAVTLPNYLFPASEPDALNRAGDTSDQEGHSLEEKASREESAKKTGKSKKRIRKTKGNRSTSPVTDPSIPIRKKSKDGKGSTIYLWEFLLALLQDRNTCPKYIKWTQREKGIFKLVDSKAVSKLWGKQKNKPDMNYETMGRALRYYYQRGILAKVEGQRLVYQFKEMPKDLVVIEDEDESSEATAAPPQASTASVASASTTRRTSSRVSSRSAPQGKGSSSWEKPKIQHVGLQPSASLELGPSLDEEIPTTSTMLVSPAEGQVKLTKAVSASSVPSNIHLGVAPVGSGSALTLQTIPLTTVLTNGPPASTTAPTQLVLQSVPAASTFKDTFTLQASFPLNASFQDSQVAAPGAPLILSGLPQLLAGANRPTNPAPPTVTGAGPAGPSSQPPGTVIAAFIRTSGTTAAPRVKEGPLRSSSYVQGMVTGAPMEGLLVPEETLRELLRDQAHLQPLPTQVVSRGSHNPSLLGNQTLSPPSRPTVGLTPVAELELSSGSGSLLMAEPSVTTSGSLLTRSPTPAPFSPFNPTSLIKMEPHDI
# Chain of HSF1 (Q00613 whole entry): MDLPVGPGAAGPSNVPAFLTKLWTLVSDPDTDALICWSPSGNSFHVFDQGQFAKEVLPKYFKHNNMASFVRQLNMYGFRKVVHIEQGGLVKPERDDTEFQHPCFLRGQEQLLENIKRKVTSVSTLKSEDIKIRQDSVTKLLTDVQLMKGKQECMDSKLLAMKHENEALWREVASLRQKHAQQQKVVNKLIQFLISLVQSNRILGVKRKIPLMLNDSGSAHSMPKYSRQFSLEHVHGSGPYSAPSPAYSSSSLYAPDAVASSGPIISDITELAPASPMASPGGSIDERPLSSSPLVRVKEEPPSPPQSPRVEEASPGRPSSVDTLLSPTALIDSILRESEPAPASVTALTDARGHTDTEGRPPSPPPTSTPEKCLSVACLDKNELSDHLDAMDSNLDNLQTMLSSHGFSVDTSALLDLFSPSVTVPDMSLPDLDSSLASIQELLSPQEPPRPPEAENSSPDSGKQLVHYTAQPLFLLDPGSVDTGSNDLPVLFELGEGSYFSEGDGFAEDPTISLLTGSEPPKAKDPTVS
# Chain of ETV6 (P41212 whole entry): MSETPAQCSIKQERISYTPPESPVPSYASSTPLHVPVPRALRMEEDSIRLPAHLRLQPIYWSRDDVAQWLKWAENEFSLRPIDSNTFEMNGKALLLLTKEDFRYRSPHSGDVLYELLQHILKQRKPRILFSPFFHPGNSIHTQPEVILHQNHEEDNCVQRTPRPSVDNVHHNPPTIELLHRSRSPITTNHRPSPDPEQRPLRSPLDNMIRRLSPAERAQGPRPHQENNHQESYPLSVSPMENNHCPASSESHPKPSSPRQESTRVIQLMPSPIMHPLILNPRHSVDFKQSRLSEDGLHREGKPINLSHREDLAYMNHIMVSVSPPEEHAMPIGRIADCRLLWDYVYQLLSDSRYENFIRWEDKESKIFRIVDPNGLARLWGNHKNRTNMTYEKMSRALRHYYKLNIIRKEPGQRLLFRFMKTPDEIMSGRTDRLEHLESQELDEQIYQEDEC
# Chain of CRX (O43186 whole entry): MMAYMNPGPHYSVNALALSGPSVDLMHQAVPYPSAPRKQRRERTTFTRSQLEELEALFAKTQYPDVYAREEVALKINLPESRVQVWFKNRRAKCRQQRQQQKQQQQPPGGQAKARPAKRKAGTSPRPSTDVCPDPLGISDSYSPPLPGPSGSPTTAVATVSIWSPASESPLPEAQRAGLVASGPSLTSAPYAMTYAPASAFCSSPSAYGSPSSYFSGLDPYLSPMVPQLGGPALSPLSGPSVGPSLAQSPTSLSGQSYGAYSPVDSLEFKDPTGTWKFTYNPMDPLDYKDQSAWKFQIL
# Chain of ETV1 (P50549 whole entry): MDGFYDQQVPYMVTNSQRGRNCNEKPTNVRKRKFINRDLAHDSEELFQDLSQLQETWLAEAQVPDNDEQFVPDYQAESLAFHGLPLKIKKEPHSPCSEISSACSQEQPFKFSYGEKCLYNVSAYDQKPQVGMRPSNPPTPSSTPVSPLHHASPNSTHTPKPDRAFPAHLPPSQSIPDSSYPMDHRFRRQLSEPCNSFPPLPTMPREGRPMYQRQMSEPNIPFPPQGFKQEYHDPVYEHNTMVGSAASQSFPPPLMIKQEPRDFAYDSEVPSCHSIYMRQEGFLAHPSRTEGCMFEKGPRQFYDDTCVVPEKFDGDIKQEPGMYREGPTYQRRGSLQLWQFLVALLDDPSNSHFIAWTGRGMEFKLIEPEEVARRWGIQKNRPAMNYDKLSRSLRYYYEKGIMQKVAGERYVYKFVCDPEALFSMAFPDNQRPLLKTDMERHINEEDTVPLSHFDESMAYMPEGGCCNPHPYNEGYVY
sequence,measurement,setting,value
GGTCTC,binding signal,[1],"2.46 fold enrichment (6-mer frequency, TF over GST control)"
same,binding signal,[2],"2.46 fold enrichment (6-mer frequency, TF over GST control)"
same,binding signal,[3],"1.44 fold enrichment (6-mer frequency, TF over GST control)"
same,binding signal,[4],"2.4 fold enrichment (6-mer frequency, TF over GST control)"
same,binding signal,[5],"2.51 fold enrichment (6-mer frequency, TF over GST control)"
same,binding signal,[6],"2.64 fold enrichment (6-mer frequency, TF over GST control)"
same,binding signal,[7],"2.18 fold enrichment (6-mer frequency, TF over GST control)"
same,binding signal,[8],"2.29 fold enrichment (6-mer frequency, TF over GST control)"
same,binding signal,[9],"1.48 fold enrichment (6-mer frequency, TF over GST control)"
same,binding signal,[10],"2.58 fold enrichment (6-mer frequency, TF over GST control)"
same,binding signal,[11],"2.29 fold enrichment (6-mer frequency, TF over GST control)"
same,binding signal,[12],"2.36 fold enrichment (6-mer frequency, TF over GST control)"
same,binding signal,[13],"2.55 fold enrichment (6-mer frequency, TF over GST control)"
same,binding signal,[14],"1.93 fold enrichment (6-mer frequency, TF over GST control)"
same,binding signal,[15],"2.04 fold enrichment (6-mer frequency, TF over GST control)"
same,binding signal,[16],"2.18 fold enrichment (6-mer frequency, TF over GST control)"
same,binding signal,[17],"2.64 fold enrichment (6-mer frequency, TF over GST control)"
same,binding signal,[18],"1.99 fold enrichment (6-mer frequency, TF over GST control)"
